These results are taken from PubChem BioAssay.

Active and inactive are the calls of the source. Unless noted, no rule for the calls is given here.

Assay [1] in a line: anti-His antibody binders, primary screen, artefact control for SMM control protein annotation, biochemical, small-molecule microarray, 635 nm fluorescence (AID 1128).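 Also: score merges feature fluorescence with signal-to-noise for each printed compound spot.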 The settings on record: anti-His Alexa647 antibody binding, higher = more signal.
Assay [2] has as its system Human papillomavirus type 1a E7 protein (residues 1-88). Briefly: HPV1a E7 small-molecule binders, primary screen, biochemical, small-molecule microarray, residues 1-88, 635 nm (AID 1129). Conditions: small-molecule microarray binding, fluorescence 635 nm; higher = more signal.
The target in assay [3] is Focal adhesion kinase 1 (Homo sapiens) (UniProt Q05397). Briefly: small-molecule microarray binders of FAK, primary screen, biochemical, 635/667 nm fluorescence, BSA, DTT (AID 1130).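 Also: composite of spot emission at 667 nm and signal to noise over triplicate slides.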 Conditions: PTK2 binding, 635 nm fluorescence, higher = more signal.
Chain of Focal adhesion kinase 1 (Homo sapiens) (Q05397 whole entry, looked up): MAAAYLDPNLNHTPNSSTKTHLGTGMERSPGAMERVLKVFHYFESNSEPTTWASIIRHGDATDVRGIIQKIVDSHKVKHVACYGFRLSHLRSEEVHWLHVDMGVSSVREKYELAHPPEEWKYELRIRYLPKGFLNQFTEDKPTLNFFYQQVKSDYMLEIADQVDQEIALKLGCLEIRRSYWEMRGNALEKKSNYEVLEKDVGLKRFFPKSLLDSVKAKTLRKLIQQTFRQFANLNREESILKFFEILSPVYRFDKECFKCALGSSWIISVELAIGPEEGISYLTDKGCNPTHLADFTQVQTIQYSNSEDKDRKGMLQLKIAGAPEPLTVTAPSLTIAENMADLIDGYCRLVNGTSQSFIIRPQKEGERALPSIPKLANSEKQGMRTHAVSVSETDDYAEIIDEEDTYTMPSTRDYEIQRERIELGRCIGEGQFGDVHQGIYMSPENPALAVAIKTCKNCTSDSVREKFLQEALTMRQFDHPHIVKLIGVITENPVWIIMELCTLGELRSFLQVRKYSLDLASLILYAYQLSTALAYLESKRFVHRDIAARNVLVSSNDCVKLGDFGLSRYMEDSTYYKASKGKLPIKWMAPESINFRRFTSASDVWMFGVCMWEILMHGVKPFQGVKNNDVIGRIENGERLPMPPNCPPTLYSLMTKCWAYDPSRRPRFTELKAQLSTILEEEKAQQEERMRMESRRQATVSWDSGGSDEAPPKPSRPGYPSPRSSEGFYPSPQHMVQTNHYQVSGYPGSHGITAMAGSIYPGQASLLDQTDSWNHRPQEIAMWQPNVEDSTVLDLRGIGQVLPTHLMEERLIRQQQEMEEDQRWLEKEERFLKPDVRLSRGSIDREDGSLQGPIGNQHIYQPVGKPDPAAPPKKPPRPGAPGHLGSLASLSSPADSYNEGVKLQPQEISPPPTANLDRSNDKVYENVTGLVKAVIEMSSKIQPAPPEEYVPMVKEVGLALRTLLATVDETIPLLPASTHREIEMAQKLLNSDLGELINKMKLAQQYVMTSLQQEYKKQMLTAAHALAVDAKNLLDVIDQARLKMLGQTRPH
Assay [4] has as its system Fibrinogen (Alexa647-labelled). Briefly: fibrinogen binders on compound microarrays, profiling panel, artefact control for SMM control-protein annotation, biochemical, small-molecule microarray, 635/667 nm fluorescence (AID 1131).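 Also: z-score merges 667 nm fluorescence with per-spot signal-to-noise over triplicate slides.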 The settings on record: fibrinogen-A647 binding fluorescence, higher = more signal.
Assay [5] addresses Follistatin (Homo sapiens) (UniProt P19883). Briefly: follistatin binders on small-molecule microarrays, primary screen, biochemical, small-molecule microarray, 635/667 nm fluorescence (AID 1132). Conditions: FST binding, 635 nm fluorescence, higher = more signal.
The target of assay [6] is Fibroblast growth factor 2 (Homo sapiens) (UniProt P09038). Briefly: FGF2 binders on small-molecule microarrays, primary screen, biochemical, small-molecule microarray, 635/667 nm fluorescence (AID 1133). Conditions: small-molecule microarray binding, FGF2, fluorescence 635/667; higher = more signal.
Chain of Fibroblast growth factor 2 (Homo sapiens) (P09038 whole entry, looked up): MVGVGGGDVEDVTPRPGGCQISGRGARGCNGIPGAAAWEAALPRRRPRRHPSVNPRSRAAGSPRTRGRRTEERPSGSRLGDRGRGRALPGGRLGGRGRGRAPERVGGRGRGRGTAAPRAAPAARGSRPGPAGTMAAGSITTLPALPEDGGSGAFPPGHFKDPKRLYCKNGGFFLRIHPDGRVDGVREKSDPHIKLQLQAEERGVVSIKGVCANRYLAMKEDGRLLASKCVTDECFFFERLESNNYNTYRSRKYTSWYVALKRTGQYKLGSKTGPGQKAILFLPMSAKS
A short description of assay [7]: mitochondrial membrane potential change in A549 cells, profiling panel, cell-based, JC-1 fluorescence, basal, 24 h, 100 nL (AID 1138).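 Also: A549 lung adenocarcinoma cells under basal conditions with no added stimulus; test concentration not given here.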 The settings on record: higher = more signal.
The next assay concerns Lefty1. Briefly: Lefty1 binders on small-molecule microarrays, primary screen, biochemical, small-molecule microarray, 635/667 nm fluorescence (AID 1139). Conditions: small-molecule microarray binding, fluorescence 635/667; higher = more signal.
The subject of assay [8] is wheat germ agglutinin (Triticum aestivum), Alexa647-labelled. Briefly: wheat germ agglutinin binders on compound microarrays, profiling panel, artefact control for SMM control-protein annotation, biochemical, small-molecule microarray, 635/667 nm fluorescence (AID 1140).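 Also: score merges 667 nm feature emission with signal to noise over triplicate slides.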 The settings on record: WGA-A647 binding, 635 nm fluorescence, higher = more signal.
Assay [9] addresses Luciferin 4-monooxygenase (Photinus pyralis) (UniProt P08659). The assay is described as follows: firefly luciferase enzyme inhibitors, primary screen, biochemical, luminescence, purified enzyme, 2006 set (AID 1141).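 Also: cell-free assay with purified firefly luciferase at 100 ng per well in PBS; test concentration not given here.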 The settings on record: SteadyGlo luminescence, 30 min, higher = more signal, called active from +8 up or from −8 down.
In assay [10] the test system is Wnt5a (protein binding on small-molecule microarray). The assay is described as follows: Wnt5a binders on small-molecule microarray, primary screen, biophysical, 635/667 nm fluorescence (AID 1142).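 Also: fluorescence read at 667 nm with signal to noise per printed feature.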 The settings on record: 635 nm fluorescence, higher = more signal.
Assay [11] can be described thus: cell viability in Huh7 cells, primary screen, cytotoxicity control for HCV replication inhibitor project, CellTiter-Glo luminescence, basal, 48 h (AID 1143).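 Also: Huh7 hepatoma cells carrying a hepatitis C replication reporter with no stimulus; test concentration not given here.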 Conditions: Huh7 HCV replicon, higher = more signal, called active from +8 up or from −8 down. For orientation: In ATP-based viability assays light output follows the ATP content of the culture.
Assay [12] is described as follows: P. aeruginosa biofilm formation inhibitors, primary screen, PAO1 strain, BacTiter-Glo luminescence, LB-PBS (AID 1144). The settings on record: 12 h, higher = more signal.
Assay [13] is described as follows: CREB reporter modulators without forskolin, primary screen, cell-based, PC12, CRE-LacZ reporter, unstimulated (AID 1145). The settings on record: no forskolin, luminescence, 4.5 h, higher = more signal, called active from +8 up or from −8 down.
Assay [14] is described as follows: CREB reporter modulators under forskolin, primary screen, cell-based, PC12, CRE-LacZ reporter, forskolin-stimulated (AID 1146).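 Also: PC12 cells with 6xCRE LacZ reporter stimulated by forskolin 10 µM; beta-galactosidase reporter signal reflecting CREB driven transcription.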 The settings on record: luminescence, 4.5 h, higher = more signal, called active from +8 up or from −8 down.
The target of assay [15] is Streptavidin (Streptomyces avidinii) (UniProt P22629). The assay is described as follows: streptavidin binders on small-molecule microarray, primary screen, artefact control for SMM compound annotation, biophysical, 635/667 nm fluorescence (AID 1147).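 Also: signal reflects streptavidin binding to arrayed compounds as a control protein.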 The settings on record: streptavidin binding, higher = more signal.
Chain of Streptavidin (Streptomyces avidinii) (P22629 whole entry, looked up): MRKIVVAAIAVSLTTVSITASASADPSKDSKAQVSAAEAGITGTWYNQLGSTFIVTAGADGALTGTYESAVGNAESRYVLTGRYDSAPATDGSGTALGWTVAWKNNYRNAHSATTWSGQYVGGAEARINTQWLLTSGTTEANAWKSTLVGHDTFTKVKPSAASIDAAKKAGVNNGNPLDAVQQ
A short description of assay [16]: small-molecule binders of probe aInhba, primary screen, biochemical, small-molecule microarray, 635/667 nm fluorescence (AID 1148).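 Also: score merges 667nm spot fluorescence with signal-to-noise for antibody binding to printed compounds.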 Conditions: higher = more signal.
Assay [17] deals with Torsin-1A (Homo sapiens) (UniProt O14656). The assay is described as follows: torsin A binders from cell lysate, primary screen, small-molecule microarray, wild-type, 635/667 nm (AID 1149). The settings on record: COS7 hTOR1A-WT lysate, 635 nm fluorescence, higher = more signal.
Chain of Torsin-1A (Homo sapiens) (O14656 whole entry, looked up): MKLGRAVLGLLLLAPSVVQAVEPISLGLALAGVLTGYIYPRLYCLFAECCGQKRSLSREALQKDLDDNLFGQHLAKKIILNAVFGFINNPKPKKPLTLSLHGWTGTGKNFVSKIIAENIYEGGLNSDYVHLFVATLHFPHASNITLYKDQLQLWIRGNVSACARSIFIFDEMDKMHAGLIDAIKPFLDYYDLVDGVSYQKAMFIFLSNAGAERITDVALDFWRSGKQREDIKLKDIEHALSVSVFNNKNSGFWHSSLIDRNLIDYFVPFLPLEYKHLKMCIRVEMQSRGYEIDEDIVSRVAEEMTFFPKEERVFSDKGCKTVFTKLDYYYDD
Assay [18] has the same target. Briefly: small-molecule binders of mutant TOR1A in lysate, primary screen, cell lysate, small-molecule microarray, COS7 lysate, 635/667 nm fluorescence (AID 1150).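 Also: score pools 667 nm emission and signal to noise measuring lysate protein binding.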 The settings on record: COS7 hTOR1A mutant lysate, 635 nm fluorescence, higher = more signal.
Assay [19] concerns Sonic hedgehog protein (Shh). The assay is described as follows: small-molecule binders of Shh protein, primary screen, biochemical, small-molecule microarray, 635/667 nm fluorescence (AID 1151).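 Also: Shh protein binding to compounds spotted on small-molecule microarray slides; score combines spot fluorescence intensity with signal-to-noise across triplicate slides.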 The settings on record: small-molecule microarray binding, 635 nm fluorescence; higher = more signal.

Chain of Luciferin 4-monooxygenase (Photinus pyralis) (P08659 whole entry, looked up): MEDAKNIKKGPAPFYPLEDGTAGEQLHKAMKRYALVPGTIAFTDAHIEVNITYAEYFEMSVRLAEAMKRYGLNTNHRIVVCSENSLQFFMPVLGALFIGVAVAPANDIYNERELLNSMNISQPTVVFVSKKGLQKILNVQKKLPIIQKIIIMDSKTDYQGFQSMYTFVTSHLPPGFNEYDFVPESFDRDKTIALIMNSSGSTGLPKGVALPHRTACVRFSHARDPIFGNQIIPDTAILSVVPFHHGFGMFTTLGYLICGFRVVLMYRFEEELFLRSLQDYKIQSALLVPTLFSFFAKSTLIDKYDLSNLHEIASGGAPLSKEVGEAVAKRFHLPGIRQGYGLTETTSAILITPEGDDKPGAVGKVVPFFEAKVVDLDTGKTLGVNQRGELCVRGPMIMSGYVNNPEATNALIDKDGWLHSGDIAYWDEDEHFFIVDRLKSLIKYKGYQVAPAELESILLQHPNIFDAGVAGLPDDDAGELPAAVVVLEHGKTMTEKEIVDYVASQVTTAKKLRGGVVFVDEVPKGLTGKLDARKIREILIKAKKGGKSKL
Chain of Follistatin (Homo sapiens) (P19883 whole entry, looked up): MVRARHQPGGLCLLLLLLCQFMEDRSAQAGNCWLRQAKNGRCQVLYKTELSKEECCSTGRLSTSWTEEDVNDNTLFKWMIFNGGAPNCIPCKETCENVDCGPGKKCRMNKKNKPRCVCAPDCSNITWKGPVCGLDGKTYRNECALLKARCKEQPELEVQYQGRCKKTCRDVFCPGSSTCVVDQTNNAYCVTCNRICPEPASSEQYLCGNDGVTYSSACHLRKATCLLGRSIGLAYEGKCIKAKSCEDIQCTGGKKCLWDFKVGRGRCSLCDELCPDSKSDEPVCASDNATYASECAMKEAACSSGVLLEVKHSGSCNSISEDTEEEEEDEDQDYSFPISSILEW

With `COCCCNC(=O)[C@]1(CCS(=O)(=O)c2ccccc2)N=C(c2ccc(OCCCO)cc2)O[C@@H]1c1ccccc1`, the composite z-score amounted to 1.85 in assay [1]; 1.27 in [2]; 1.57 in assay [3]; 0.997 in assay [4]; 0.892 in assay [5]; 1.36 in assay [6]. Besides, the composite z-score in the assay with Lefty1 is 0.136; in assay [8] it was 0.455; in [10], 0.118; in [15] it was 1.43; in assay [16], 0.371; in the assay with Torsin-1A (Homo sapiens) [17], 0.972. For the same molecule, the composite z-score was 1.33 with Torsin-1A (Homo sapiens) [18] and 0.306 in [19]. Also, the z-score in assay [7] was 1.3; in [9], -1.45 (inactive); in assay [11], -1.63 (inactive); in [12], -0.812 (inactive); in [13] it was 0.638 (inactive); in [14] it was -1.33 (inactive).
`NC(=O)[C@H]1[C@@H]2C(=O)O[C@@H](c3ccccc3)[C@@H](c3ccccc3)N2[C@@H](c2ccc(O)cc2)[C@]12C(=O)Nc1ccc(C#CC3(O)CCCCCC3)cc12`: the composite z-score was found to be 1.55 in [1]; 1.23 in assay [2]; 0.505 in assay [3]; 0.946 in [4]; 1.24 in assay [5]; 1.58 in assay [6]. Besides, the composite z-score in the assay with Lefty1 came out at 0.889; in assay [8], 0.949; in assay [10] it was 0.0428; in assay [15], 0.387; in assay [16] it was 0.0074; with Torsin-1A (Homo sapiens) [17] it was 0.375. For the same molecule, the figures for the composite z-score (with Torsin-1A (Homo sapiens) [18]; in [19]) were 1.37 and 1.46, respectively. Also, the z-score in assay [7] was -1.43; in assay [9], 0.268 (inactive); in assay [11] it was -4.82 (inactive); in assay [12] it was -0.947 (inactive); in [13], 0.272 (inactive); in assay [14] it was 1.09 (inactive).
Take `OCc1ccc(-c2cc[n+](Cc3cccc(OC(F)(F)F)c3)cc2)cc1`: the composite z-score in [1] came out at 2.33; in assay [2], 1.07; in assay [3] it was 0.0665; in [4] it was 0.708; in assay [5], 1.45; in [6], 1.25. The composite z-score with Lefty1 is 1.47; in assay [8], 0.528; in assay [10], 0.252; in assay [15], 1.24; in assay [16], -0.0221; with Torsin-1A (Homo sapiens) [17], 1.18. Besides, the composite z-score with Torsin-1A (Homo sapiens) [18] is 1.12; in [19], 1.98. For the same molecule, the z-score was -0.884 in [7]; 0.194 (inactive) in assay [9]; -1.64 (inactive) in assay [11]; -0.473 (inactive) in assay [12]; -0.374 (inactive) in assay [13]; -0.119 (inactive) in [14].
On to `CC(C)C(CO)N1C(=O)[C@@H]2[C@H]3C(=O)OCC=C[C@H]3OC23C=CCN(CCN2CCOCC2)C(=O)[C@@H]13` (stereo not given in full), for which the composite z-score in assay [1] was 0.108; in [2] it was -0.438; in assay [3], -0.403; in assay [4], 0.0835; in assay [5] it was 0.418; in assay [6] it was -0.328. Besides, the composite z-score was 0.817 with Lefty1; -0.467 in assay [8]; -0.406 in assay [10]; -0.38 in assay [15]; -0.128 in assay [16]; -0.412 in the assay with Torsin-1A (Homo sapiens) [17]. The results for the composite z-score (with Torsin-1A (Homo sapiens) [18]; in [19]) were 0.743 and 1.73, respectively. Besides, the z-score in assay [7] is -0.0537; in assay [9] it was -0.233 (inactive); in [11] it was 0.29 (inactive); in [12] it was 2.66 (inactive); in assay [13], 1.01 (inactive); in assay [14], 1.25 (inactive).
As to `CC(C)C[C@@H]1NC(=O)[C@@H]2C[C@H](C(=O)NCc3ccc(F)cc3)[C@H](c3ccc(O)cc3)N2C1=O`, the composite z-score is 2.13 in assay [1]; 0.0885 in [2]; 0.317 in [3]; 0.248 in [4]; 1.34 in assay [5]; 1.91 in [6]. In addition, the composite z-score was 0.689 in the assay on Lefty1; -0.299 in [8]; 0.187 in assay [10]; -0.419 in assay [15]; -0.118 in assay [16]; 0.483 with Torsin-1A (Homo sapiens) [17]. The composite z-score with Torsin-1A (Homo sapiens) [18] was 0.44; in [19], 1.46. Further, the z-score in [7] is 0.634; in assay [9], -0.0763 (inactive); in assay [11], -0.393 (inactive); in [12], -0.0526 (inactive); in assay [13], -0.26 (inactive); in [14], -0.101 (inactive).
